# Sampled rows, rich in hits. Any-hit rate of the full collection: about 2.9%.
# KDM5B inh – inhibitors of human KDM5B histone demethylase | 2.6% of 220,000 active | AID 1347165 | Potency, µM (highest dose often 57.7 µM), most hits filed as inhibitors | Q9UGL1 | KDM5B demethylase, FDH-coupled NADH fluorescence (FDH is formaldehyde dehydrogenase); note: nearly all actives have a fitted effect of over 70% in size
#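 Inhibition is measured as reduced NADH fluorescence generation from FDH coupling to formaldehyde release. Truncated KDM5BΔAP at 200 nM final acts on H3K4me3 peptide (12.5 µM in substrate mix) in pH 7.5 HEPES buffer with Tween-20, 30 min, room temperature.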
# IP6K1 inhibitor – IP6K1 kinase inhibition | AID 1645851 | activity change, % (series mostly up to about 58 µM) | 0.81% of 140,000 active | Q92551 | IP6K1 kinase, ADP-Glo luminescence, 2 h; hits give low values; in the data active = activity change below about -25%
#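 ADP-Glo luminescence measures ADP made by human IP6K1 during a 2 h RT reaction with ATP/IP6 (mix at 1.3 mM/130 uM); top library doses 57.5 and 19.1 uM final.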
# HEK293 viab – cell viability loss counter-screen | HEK-293-SNCA-luc viability, GF-AFC fluorescence, 24 h | Potency, µM (highest dose often 57.1 µM), actives largely listed as cytotoxic | 0.12% of 150,000 active; note: nearly all actives have a fitted effect of over 30% in size
#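 HEK-293-SNCA-luc cells (1500/well) plated 24 h, then exposed 24 h to a dilution series; GF-AFC added 30 min at 37C, fluorescence 405/540 nm; normalised to medium-only and DMSO wells, Hill fit.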
# SNCA expr inh – inhibitors of alpha-synuclein (SNCA) gene expression; HEK-293 SNCA-luciferase knock-in, luminescence, 24 h; Potency, µM (series often up to 57.2 µM), usual class: inhibitors; 0.17% of 140,000 active; note: nearly all actives have a fitted effect of over 45% in size
# Numbers stand for hits; 0 = inactive; ? = inconclusive; - = not tested or not shown; [ ] = dose if it differs, or a comment. Unless noted, calls come from the whole dose curve; as a rule, active = well fitted curve in the direction sought with a large enough effect; inconclusive = small, poorly fitted or top-dose-only effect, or another doubt; inactive = no such curve, though single readings can be large; an effect the other way counts as inactive or inconclusive.
SMILES,KDM5B inh,IP6K1 inhibitor,HEK293 viab,SNCA expr inh
Cc1ccc(-c2noc([C@@H]3Cc4nc[nH]c4CN3CC3CCCCC3)n2)cc1,?,0,0,0
O=C(O)c1cc(-c2cncnc2)cc(S(=O)(=O)N2CCCCCC2)c1,0,0,0,0
COc1cc(F)ccc1-c1nc(-c2c(C)noc2C)cc2cc(C)oc12,?,0,0,0
COCCn1c2c(c(=O)n1-c1ccccc1)CCN(Cc1ccncc1Cl)C2,35.5µM,0,0,0
Cc1ccccc1CN1Cc2nc(-c3cccc(C(N)=O)c3)ccc2OCC1=O,32µM,0,0,0
COCc1nnc2n1CCC(NC(=O)c1n[nH]c3ccccc13)CC2 (centres undefined),28µM,0,0,0
O=C(NC1CCNCC1)c1cc(C2CC2)nc2onc(C3CCCN3)c12 (centres undefined),79.4µM,0,0,0
Cc1cc2oc(C(=O)NCC(c3cccs3)N3CCCC3)cc(=O)c2cc1Cl (centres undefined),0,-,-,-
C#CCNC(=O)C1CCCCN1Cc1ccc(-c2ccsc2)cc1 (centres undefined),-,0,0,0
COc1cccc(CNC(=O)Cn2c(N3CCc4ccccc4C3)nc(C)cc2=O)c1,35.5µM,0,0,?
COc1cc(F)ccc1-c1cc(C(=O)NCCc2cnc[nH]2)c2c(c1)N(C)CCO2,40µM,0,0,0
CSc1ccc(-c2nc(CN3CCN(C(C)=O)CC3)c(C)o2)cc1,20µM,0,0,0
Cc1ccc(CC(=O)N(CC#N)C2CC2)s1,0,-,-,-
Cc1cc(C(=O)N2CCN(S(=O)(=O)c3ccccc3Cl)CC2)c(C)n1Cc1cccs1,0,-,-,-
O=S(=O)(Nc1ncnc2sc3c(c12)CCC3)c1cc(F)ccc1F,0,-,-,-
CCCCN(Cc1ccccc1)c1ccc(C(=O)O)cc1NS(=O)(=O)c1ccc(C(C)=O)cc1,0,-,-,-
CN1CCN(c2cc(=O)c3ccnc(-c4cn[nH]c4)c3o2)CC1,28µM,0,0,0
CC(C)(C)OC(=O)N1CCC(c2c(C(=O)NCc3ccccc3)cnn2-c2ccc(F)cc2)CC1,0,0,0,0
O=C(CCCc1ccccc1)NC1CCN(c2cc(-c3ccccc3)[nH]n2)CC1,0,0,0,0
COCCNc1ncc(-c2cccc(O)c2)c2c1OCC2,?,0,0,0
COc1ccc(C(=O)N2CCC3(CC2)N=C(c2ccc(Cl)cc2)NO3)cc1,31.6µM,0,0,0
CC(NC1CC1)c1ccc2ccccc2c1 (centres undefined),0,-,-,-
CCN1CCN(CCCN2CC3(CCN(c4ncccc4F)CC3)OC2=O)CC1,18µM,0,0,0
O=C(NC1CCN(C(=O)c2ccc(-c3cccs3)cc2)CC1)c1ccc(Cl)nc1,-,0,0[12.5 µM],0
COc1cccc2c1C(=O)c1c(O)c3c(c(O)c1C2=O)C[C@@](O)(C(C)=O)C[C@H]3O[C@H]1C[C@H](N)[C@H](O)[C@H](C)O1,-,-,?,0.24µM
SMILES,KDM5B inh,IP6K1 inhibitor,HEK293 viab,SNCA expr inh
Cc1nn(-c2ccccc2)c2c1C(C1CC1)N(C1CCN(C(=O)Cc3ccc(F)cc3)C1)C2=O (centres undefined),-,0,-,-
COc1ccc(OC)c(NC(=O)Cn2c(N3CCc4ccccc4C3)nc(C)cc2=O)c1,28µM,0,?,?
O=C(COc1ccc2c(c1)CCC(=O)N2)NOCc1ccccc1,0,-,-,-
CCCc1noc(-c2ccn3c(CNC(=O)Cc4ccccc4Cl)nnc3c2)n1,14.1µM,0,0,0
Cc1ccc(S(=O)(=O)N(C)C2CCOc3ccccc32)cc1 (centres undefined),0,0,0,0
Cc1ccc(C2NC(=O)c3c(sc4c3CCN(Cc3ccccc3)C4)N2)o1 (centres undefined),0,-,-,-
Cc1ccc(C#N)c(N2CCC3(CC2)CC(c2ccccc2)C(=O)N3C)n1 (centres undefined),28µM,0,0,0
CCC(=O)Nc1ccc(C)cc1-c1nc2ccccc2n(CC(=O)c2ccc(C)cc2)c1=O,0,0,0,28µM
Oc1cc(O)cc(C=Cc2ccc(O)c(O)c2)c1,-,-,0,0
Cc1ccc(-n2ncc(C(=O)N3CCN(c4cccc(C)c4C)CC3)c2C2CCNCC2)c(C)c1,?,0,?,0
COc1ccc(NC(=O)c2cc3n(n2)CC(c2ccc(Cl)cc2)OC3)cc1Cl (centres undefined),25.1µM,0,0,0
CCNc1ncc(C(=O)N(CCc2ccccc2)Cc2ccco2)cn1,28µM,0,0,0
COc1ccc(CNS(=O)(=O)c2cc3c(cc2C)n(C)c(=O)c(=O)n3C)cc1,0,0,0,0
COc1ccc(-c2cc(C(=O)NCc3ccc4c(c3)OCO4)c3cnn(C)c3n2)cc1,-,0,-,-
Cc1cc(=O)n(CC(=O)Nc2cccc(C(C)C)c2)c(N2CCc3ccccc3C2)n1,22.4µM,0,0,0
O=C1CN(C(=O)CCC(=O)N2CCc3c(nc4cc(-c5ccccc5)[nH]n4c3=O)C2)c2ccccc2N1,28.2µM,0,0,0
C[C@@H](NC(=O)/C(C#N)=C/c1ccc(O)c(O)c1)c1ccccc1,-,-,0,0
COC(=O)c1c(NC(C)=O)c2cc(NC3CCN(C(C)=O)CC3)cnc2n1CC1CCCO1 (centres undefined),20µM,0,?,0
O=C(Cc1coc(-c2ccccc2)n1)NCCN(C(=O)Cc1coc(-c2ccccc2)n1)C1CC1,0,-,-,-
COc1cc2oc(=O)c(CC(=O)NC3CC3)c(C)c2cc1Cl,0,-,-,-
Fc1ccc(-c2noc([C@@H]3Cc4nc[nH]c4CN3Cc3cc4ccccc4o3)n2)cc1Cl,28µM,0,0,0
COc1ccc2nc([C@H]3CCN(C(C)C)C3)[nH]c2c1,32µM,0,0,0
COc1ccccc1C(=O)Nc1ccnn1C1CCN(c2cnccn2)CC1,28µM,0,0,0
CC(C)NC(=O)N1CCCCCC1CN1CCCC1 (centres undefined),?,0,0,0
CCOc1cc(/C=C/C(=O)c2ccc(OC)c(Br)c2)ccc1OC,0,-,-,-
SMILES,KDM5B inh,IP6K1 inhibitor,HEK293 viab,SNCA expr inh
Cc1ccccc1C(=O)NCc1nnc2c(-c3nc(C(C)C)no3)cccn12,?,0,0,0
CN1CCC(N(Cc2ccccc2)[C@@H]2C[C@@H]3CO[C@H](c4ccccc4)C[C@@H]3C2)CC1,-,0,-,-
COc1ccc(NC(=O)c2cc3n(n2)CC(c2ccc4c(c2)OCO4)OC3)cc1 (centres undefined),?,0,0,0
CN1CCC(Cn2ccc3c(N4CCOCC4)nc(-c4cccc(N5CCOCC5)c4)cc32)CC1,0,0,0,0
Oc1ccc(Nc2nc(-c3ccc(F)cc3F)cs2)cc1,0,-,-,-
COc1ccc(-c2nccn3cc(C(=O)NCCc4cccnc4)nc23)cc1,28.2µM,0,0,0
Cc1cn2nc(C(=O)NCCc3ccccc3)cc2c(N2CCCC2)n1,0,0,0,0
O=c1n(-c2ccc([N+](=O)[O-])cc2)nc2n1CCN(Cc1ccc(OC(F)(F)F)cc1)C2,?,0,0,0
COc1ccccc1CCC(=O)N[C@@H]1CN(c2ccncn2)C[C@H]1CN(C)C,0,0,0,0
COc1ccccc1OC(C)C(=O)N1CCN(CCc2ccccn2)CC1 (centres undefined),0,0,0,20µM
Cc1ccc2c(c1)N(CCC(=O)NCc1ccc(F)cc1)C(=O)CO2,?,0,0,0
CNC(=O)c1ccc(CN(C(=O)c2ccc(C(C)=O)s2)C2CC2)cc1,0,-,-,-
O=C(N[C@H](Cc1ccncc1)C1CC(O)C1)c1cccn2cnnc12 (some centres undefined),22µM,0,0,0

# Compound activity: PubChem BioAssay, National Center for Advancing Translational Sciences (NCATS)
